Results from article PMC5540273 (PLoS ONE, 2017).

Assays:
Settings in all cases: concentration: 1 μM,replicates: in singlicate; n = 1
CAMK1 = system: CAMK1
CAMK2A = system: CAMK2A
CAMK2B = system: CAMK2B
CAMK2D = system: CAMK2D
CAMK2G = system: CAMK2G
CAMK4 = system: CAMK4
CAMKK1 = system: CAMKK1
CAMKK2 = system: CAMKK2
CASK = system: CASK
CDC2L1 = system: T1, CDC2L1
T1 construct: gene CDK11B

CDC2L2 = system: CDC2L2
CDC2L5 = system: T2, CDC2L5
T2 construct: gene CDK13

CDK11 = system: T3, CDK11
T3 construct: gene CDK19

CDK2 = system: CDK2
CDK3 = system: CDK3
CDK4-cyclinD1 = system: CDK4-cyclinD1
CDK4-cyclinD3 = system: CDK4-cyclinD3
CDK4 = system: CDK4
CDK5 = system: CDK5
CDK7 = system: CDK7
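Also: KINOMEscan kinase panel screen.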

| SMILES | %Inh (CAMK1) | %Inh (CAMK2A) | %Inh (CAMK2B) | %Inh (CAMK2D) | %Inh (CAMK2G) | %Inh (CAMK4) | %Inh (CAMKK1) | %Inh (CAMKK2) | %Inh (CASK) | %Inh (CDC2L1) | %Inh (CDC2L2) | %Inh (CDC2L5) | %Inh (CDK11) | %Inh (CDK2) | %Inh (CDK3) | %Inh (CDK4-cyclinD1) | %Inh (CDK4-cyclinD3) | %Inh (CDK4) | %Inh (CDK5) | %Inh (CDK7) |
| --- | --- | --- | --- | --- | --- | --- | --- | --- | --- | --- | --- | --- | --- | --- | --- | --- | --- | --- | --- | --- |
| COc1cc2ncn(-c3cc(OCC4CCCCC4)c(C(N)=O)s3)c2cc1OC [GSK204559] | 13% | 0% | 0% | 5% | 33% | 0% | 12% | 26% | 19% | 0% | 6% | 0% | 12% | 0% | 21% | 0% | 0% | 8% | 0% | 86% |
| CC(C)c1nc(-c2cccc(NS(=O)(=O)c3ccccc3)c2)c(-c2ccnc(Nc3ccc4c(c3)CN(C)CC4)n2)s1 [GSK1649598] | 57% | 0% | 0% | 22% | 28% | 0% | 29% | 23% | 14% | 15% | 24% | 92.7% | 0% | 99.3% | 99.6% | 65% | 44% | 93.7% | 87% | 78% |
| COC(=O)c1cccc(NC(=O)NC2CCN(c3ccnc(Nc4cc(OC)c(OC)c(OC)c4)n3)C2)c1 (stereo not shown) [GSK1379767] | 35% | 0% | 0% | 0% | 26% | 0% | 13% | 19% | 2% | 0% | 36% | 0% | 24% | 0% | 12% | 27% | 0% | 37% | 0% | 16% |
| CC(C(=O)NC1CCN(c2ccnc(Nc3ccc(F)cc3)n2)C1)c1ccc(Cl)cc1 (stereo not shown) [GSK1379713] | 8% | 0% | 0% | 2% | 26% | 0% | 0% | 5% | 0% | 0% | 0% | 0% | 6% | 0% | 23% | 0% | 0% | 0% | 0% | 0% |
| CS(=O)(=O)c1cccc(CNc2nc(Nc3ccc4c(c3)[C@@H]3C[C@@H]4CNC3=O)ncc2C(F)(F)F)c1 | 1% | 0% | 0% | 0% | 0% | 0% | 41% | 15% | 0% | 0% | 0% | 2% | 0% | 46% | 33% | 97.1% | 96.4% | 60% | 82% | 94% |
